Measurements: PubChem BioAssay AID1508600 (Functional Genomics Laboratory (NCATS/FGL), 2020)
Among all 53,000 sequences or so, about 3,700 (7%) were called active. Shown is part of a subset that was picked to be rich in actives. Unmarked numbers belong to inactive results.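 The calls were made as follows: active = gene knockdowns whose robust z-score for IL-1 alpha signal is at least 2 or at most -2, so actives lie on both sides; inactive = the rest.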

Test: Components of the Cytosolic LPS Sensing Pathway: Gene Identification via Genome-wide siRNA Screen;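 also: robust z of the log signal after scaling to non-targeting control siRNA wells of the plate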
Conditions: RAW264.7 macrophages, IL-1a HTRF, actives lie on both sides, screened at 100 nM (by protocol), cells primed 5 h with Pam3CSK4 first
Outline: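 RAW264.7; siRNA 100 nM final, RNAiMAX, 48h 37 degrees C; Pam3CSK4 5 h; LipidA + TransIT-TKO 24 h; IL-1a HTRF; CellTiter-Glo viability; robust z vs negative-control median.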

For GGCUUUAGGUAGUAGUCUCTT against Kansl2, which z-score is on record?
The z-score was -2.9 (active).

For GCCACCAGUGAAUAAUACATT against Hyal6, which z-score is on record?
Its z-score is 0.459.

With GGAUAUUGGUGGCACUUUATT against Med6 as the sequence, how does the z-score read?
Its z-score is -0.315.

For GGAGAAUGACUACUAUACUTT against Stt3a, which z-score is on record?
The z-score was -0.127.

For CCUGCGCUUCUGACUAUCUTT against Dcbld1, which z-score is on record?
The z-score was 0.18.

Which z-score does the source give for GGGCAGGAACAAAAGAAGCTT against Dsc1 here?
Its z-score is 0.165.

For CCUUUGAGCCAGUUAUUUATT against Slc25a27, which z-score is on record?
The z-score was 0.366.

Which z-score does the source give for GGAGGUCCAGAAGAAUUAUTT against Pam16 here?
Its z-score is 0.957.

Which z-score does the source give for GGAACACACAGAGGUUUAUTT against Hacd1 here?
The z-score was 1.87.

Which z-score does the source give for GCUCUAGGCCAGAUGUUACTT against Slc13a3 here?
The z-score was -0.476.

Which z-score does the source give for “GGAUCCAAGGGCAAAAGAUTT against St6galnac1” here?
Its z-score is -1.36.

For GCUAGAUGCUAUGAAGCGATT against Ap3b1, which z-score is on record?
The z-score was -0.406.

Which z-score does the source give for GGAAGUUACUGUGAGAUAATT against Mtbp here?
The z-score was 0.265.

With GGAGAAGGUGCUCAAGUUGTT against Henmt1 as the sequence, how does the z-score read?
The z-score was -2.45 (active).

With GGCUACAAAGAUGCAGACUTT against Pi4k2a as the sequence, how does the z-score read?
The z-score was 0.22.

For CCAGCAAAUAUCCUAGUAATT against Cdk19, which z-score is on record?
The z-score was 0.111.

For GGUCUUGGAGUUGCUAAUUTT against Med4, which z-score is on record?
Its z-score is 2.63 (active).

Which z-score does the source give for GGUAAUUAAUUCAAAGCAGTT against St8sia4 here?
Its z-score is -0.851.

With CCAGCUUCCUCGUAAGUGATT against Hsf4 as the sequence, how does the z-score read?
The z-score was -1.71.

Which z-score does the source give for “UAUUGUCACCGUCUUAGGCTT against Olfr1028” here?
Its z-score is -2.84 (active).

For GCAUCUACUCCCUAUAGACTT against Nin, which z-score is on record?
The z-score was 0.322.

For CGACCACAUGAGGAUGCAUTT against Zbtb20, which z-score is on record?
The z-score was -0.974.

With GGACCACUAGACCUGAUAATT against Itgb1bp1 as the sequence, how does the z-score read?
Its z-score is 0.116.

With GGAUGUAGAUGUUGGUUUUTT against Kcnj14 as the sequence, how does the z-score read?
The z-score was 2.52 (active).

For GCAUGAGAGGUUUCAGUAUTT against Rnf150, which z-score is on record?
The z-score was 0.454.

For CCGUUUUGUCUGAAUUCCCTT against 4930515G01Rik, which z-score is on record?
The z-score was -2.14 (active).

Which z-score does the source give for GGUCGUGCGAUCCACAGAUTT against Vangl2 here?
Its z-score is -0.44.

With GCCUAAAGCUUUUCUACAATT against Mlph as the sequence, how does the z-score read?
The z-score was 0.161.

Which z-score does the source give for GGGAACAAAUUCAUUGUAUTT against Eny2 here?
The z-score was 2.26 (active).

For GGAUUCUUGGAGCUCAUUATT against Stag3, which z-score is on record?
Its z-score is -2.46 (active).

With GGUAUUCGUGGAGUGGAGATT against Pdcd2l as the sequence, how does the z-score read?
The z-score was 0.0458.

Which z-score does the source give for GGAGAUGCUGUUCUUUCCGTT against Casc3 here?
Its z-score is -1.18.

With GCCUAUCACGAGCUAUGAUTT against Shkbp1 as the sequence, how does the z-score read?
Its z-score is -1.5.

Which z-score does the source give for CGAUUAGUCUCUCAUUAUUTT against Ipo11 here?
The z-score was -1.12.

Which z-score does the source give for GCUCCGGAAAUUGGCAUCATT against Ppp1r10 here?
The z-score was -1.5.

Which z-score does the source give for GGCUUCUUCAGAUCCUAAATT against Olfr554 here?
Its z-score is -0.615.

For GGGCAGAGUGGAGUAUCUGTT against Cbx4, which z-score is on record?
Its z-score is -1.35.

Which z-score does the source give for GGGAUUUGCCAAAGAAUAGTT against AI597479 here?
Its z-score is 0.875.

Which z-score does the source give for GGGCUUAAGCUUUGAGGGUTT against Foxs1 here?
Its z-score is 0.213.

With GCUUGAAGUCUCUUGCUGGTT against Nhlrc2 as the sequence, how does the z-score read?
The z-score was 3.53 (active).

For GGUCUCAAAGAAAUCUGUATT against Bcap29, which z-score is on record?
The z-score was -2.4 (active).

Which z-score does the source give for CCAUAAAAACCAGAGAAAUTT against Plekhf2 here?
The z-score was -0.778.

For GGAGAGAGAGAAGAAGGAUTT against Zmat2, which z-score is on record?
Its z-score is -1.47.

Which z-score does the source give for GGUUACAAAAGAACCAGAUTT against Pik3c2g here?
Its z-score is 1.66.

With GGCCCAUUCAGAUCAUCCATT against Vmn1r65 as the sequence, how does the z-score read?
Its z-score is -0.197.

With GGAGUGAGACAAUUCUCACTT against Sprr2k as the sequence, how does the z-score read?
The z-score was 0.555.

Which z-score does the source give for GGUCGUUAUCACUCUCUAUTT against Pkd1l3 here?
The z-score was 3.34 (active).

With GGCAACUUUAUACACAAACTT against Vmn1r13 as the sequence, how does the z-score read?
Its z-score is -0.283.

Which z-score does the source give for CCAGCUAUACGAAGACUUCTT against Hdhd3 here?
The z-score was 0.0525.

Which z-score does the source give for GGAACUUCACUUUUAACACTT against Il33 here?
Its z-score is -0.534.

For GGUUUGGCAUCUAAAGAGCTT against Olfr1412, which z-score is on record?
The z-score was -2.42 (active).

For GCAGAGACUCCAAAGCUCATT against Chd4, which z-score is on record?
The z-score was -2 (active).

For GGGAUGUGAAAUGCACCUUTT against Rftn1, which z-score is on record?
The z-score was -1.03.

With GCUGGGAUGGUAUCGUUUCTT against Ripk2 as the sequence, how does the z-score read?
The z-score was 0.559.

For GGUGGUCUUCAAGUCUGACTT against Cdcp2, which z-score is on record?
The z-score was 1.95.

With GGAGGUGUUCAUUGAAGUCTT against Nudcd2 as the sequence, how does the z-score read?
Its z-score is -0.356.

Which z-score does the source give for GGUGAUACCUCUGUCCUGGTT against Exosc5 here?
The z-score was -1.17.

Which z-score does the source give for GGUGGAAUGAUAGUGUUCATT against Neurl1b here?
Its z-score is 1.67.

With GGACUCACAGAAAUUUCCATT against Slc36a1 as the sequence, how does the z-score read?
The z-score was -1.53.

Which z-score does the source give for GGAUCUUUUCCAAAGAAAUTT against Dusp10 here?
The z-score was -0.409.

Which z-score does the source give for GGCGAAUGUGUGAAGAGGCTT against H2-Q5 here?
The z-score was -1.97.

Which z-score does the source give for CACCGUAAUAAUCACACUATT against Zfp667 here?
The z-score was -0.854.

Which z-score does the source give for GGGAGUUCUCUAAAUGCUUTT against Olfr482 here?
The z-score was 1.52.

With GGGCAAAUAGUCAAUGACCTT against Ces1e as the sequence, how does the z-score read?
The z-score was 0.661.

Which z-score does the source give for GGACUUCUCCUUUAAUAAUTT against Cox7a2l here?
Its z-score is -0.494.

With GGAGGCCAAAGGACUGAUCTT against Hectd4 as the sequence, how does the z-score read?
The z-score was 1.56.

For GUAAGUUGUUUGAGGAAAGTT against Defb3, which z-score is on record?
Its z-score is 2.08 (active).

For GGACUAUGCCAAUGUCAGATT against Zfp763, which z-score is on record?
The z-score was 0.0585.

For GCCAUGAAGCUAAAUAAUCTT against Optn, which z-score is on record?
The z-score was -1.31.
